# High-throughput results deposited in PubChem BioAssay by National Center for Advancing Translational Sciences (NCATS).
# Shiga inhibitor – Shiga toxin inhibition; inhibition, % at 38.7 µM; 290,000 tested, 9.2% active; Vero cells, Shiga toxin protein synthesis inhibition reporter; AID 2315; in the data active = inhibition mostly above about 28%, no sharp cut-off; inactive = mostly below about 43%; also: 0% is about no effect
# Sm TGR block – blocks Schistosoma mansoni thioredoxin glutathione reductase; purified TGR, DTNB reduction, TNB absorbance 405 nm; Potency, µM (series often up to 114 µM), for inactives: at the highest dose activity change, negative = inhibition, usual class: inhibitors; 360,000 tested, 3% active; also: potency is read from the fitted curve at half-maximal effect; % is scaled to controls: 0 for no effect and ±100 for the full control effect; nearly all actives have a fitted effect of over 60% in size
#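 First, TGR (20 nM dispensed) and NADPH were mixed with compound. Second, a 15 min room-temperature incubation followed. Third, further NADPH and then DTNB were added to start the reaction. Finally, TNB absorbance was monitored kinetically.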
# NS1 function inh – inhibitors of influenza NS1 protein function. AID 2326. 270,000 tested, 0.4% active. Potency, µM (doses to about 46.1 µM), for inactives: at the highest dose activity, positive = more growth; calls by dose curve; also: potency is read from the fitted curve at half-maximal effect; actives are rising curves; nearly all actives have a fitted effect of over 50% in size
#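 Compounds were scored for reversing the slow growth caused by influenza A NS1 in S. cerevisiae, measured by optical density at 600 nm. Assay medium contained 2% galactose at pH 6.0; NS1-free yeast of the same strain were the positive control.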
# CHX counter – affects cycloheximide protein synthesis inhibition readout, counter-screen; cell reporter, cycloheximide protein synthesis inhibition counterscreen; max response, %; 300,000 tested, 12% active; AID 2314; in the data active = max response mostly above about 13%, no sharp cut-off; inactive = mostly below about 14%; also: read at 38.3 µM for the half of the compounds with a filed dose; 0% is about no effect
# Pf growth 48h – inhibits P. falciparum growth in the first generation, 48 h; P. falciparum luciferase growth in erythrocytes, 48 h; Potency, µM (doses to about 28.7 µM), for inactives: at the highest dose activity change, negative = inhibition, hits mostly inhibitors; 310,000 tested, 5.9% active; also: potency is read from the fitted curve at half-maximal effect; % is scaled to controls: 0 for no effect and ±100 for the full control effect
#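 Luminescence readout; reporter = integrated firefly luciferase in P. falciparum. RBC culture at 2% hematocrit, 0.1% parasitemia final, 37 C/5% CO2; decreased signal taken as growth inhibition.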
# Pf growth 96h – inhibits malaria parasite growth, 96 h. Potency, µM (titrated, usually from 28.7 µM), for the others: at the top dose activity change, negative = inhibition, usual class: inhibitors. AID 504834. 320,000 tested, 6.9% active. P. falciparum luciferase reporter growth, 96 h; also: potency is read from the fitted curve at half-maximal effect; % is scaled to controls: 0 for no effect and ±100 for the full control effect
#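 Infected RBCs, 2% Hct / 0.05% parasitemia final; luciferase-reporter P. falciparum; cpd 96 h, 37 C, 5% CO2; luciferase detection reagent; luminescence.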
# * marks the source's active call; other numbers are inactive results; i = inactive; ? = inconclusive; nt = no result given; [ ] = dose if it differs, or a comment. Hits are enriched below; roughly 21% of the tested compounds scored in any of these assays. Unless noted, calls follow the shape of the dose curve; as a rule, active = well fitted curve in the direction sought with a large enough effect; inconclusive = small, poorly fitted or top-dose-only effect, or another doubt; inactive = no such curve, though single readings can be large; an effect the other way counts as inactive or inconclusive.
SMILES,Shiga inhibitor,Sm TGR block,NS1 function inh,CHX counter,Pf growth 48h,Pf growth 96h
COc1ccc(-c2cn3nc(N4CCC(C(=O)Nc5ccc(C)cc5)CC4)sc3n2)cc1,nt,2%,nt,nt,nt,nt
COCCn1c(=O)[nH]c2cc(C(=O)N3CCN(c4cccc(C(F)(F)F)c4)CC3)ccc2c1=O,-13,2%,2%,-7,?,12µM*
CC(C)CNC(=O)C(=O)Nc1cc2c3c(c1)C(C)C(=O)N3CCC2 (centres undefined),-4,-2%,18%,1,-24%,15µM*
CN1C2CCC1CC(OC(=O)C(O)c1ccccc1)C2 (centres undefined),nt,nt,-1%,nt,nt,nt
C=CCC(=O)N1CCCC(CO)(Cc2ccc(F)cc2F)C1 (centres undefined),nt,-11%,6%,-2,?,-17%
Cc1ccc(S(=O)(=O)N/N=C/c2cccc3nccnc23)cc1,-9,-10%,3%,0,-2%,-7%
O=C(Oc1c(CN2CCOCC2)cc(Cl)c2cccnc12)c1ccccc1,28,-15%,nt,8,?,?
S=C(NCc1ccco1)N1CCN(C/C=C/c2ccccc2)CC1,13,-8%,3%,-1,-21%,19%
COc1ccc(OC)c(C(c2nnnn2C2CCCC2)N2CCN(c3ccc(F)cc3)CC2)c1 (centres undefined),29,-5%,-1%,-4,12µM*,24%
C=CCn1cc(CN2CCC(C(=O)Nc3cccc(-c4cccc(Cl)c4)c3)CC2)c(C)n1,-9,-15%,-1%,-13,?,-30%
O=S(=O)(c1cccc(F)c1)N1CCN(C(=S)NCc2ccccc2)CC1,-12,-10%,nt,-2,3.7µM*,?
CCCC(=O)Nc1nnc(SCC(=O)N2C(C)CCCC2C)s1 (centres undefined),8,5%,3%,-4,?,?
CC(C)CC(NC(N)=O)C(=O)Nc1ccc2c(c1)OCO2 (centres undefined),49,3%,nt,30*,-8%,?
COc1cccc(CNC(=O)c2cc(C3CC3)nc3c2cnn3C(C)C)c1,nt,-1%,nt,nt,4.7µM*,3.3µM*
CC(=O)Nc1ccc(OC(=O)c2cc3cc(Br)ccc3oc2=O)cc1,3,-1%,0%,1,4%,4.1µM*
S=c1nc(-c2csc3c2CCCC3)[nH][nH]1,29,35µM*,4%,-2,0%,54%
COc1ccc2nc(N3C(=O)/C(=C/c4ccc(Cl)cc4)NC3=S)sc2c1,2,5%,25%,-2,14%,?
CC1CCC(C(C)C)C(OCC(O)CN2CCOCC2)C1 (centres undefined),-20,-7%,1%,-3,-6%,nt
C=CCNc1nc2c(c(=O)[nH]c(=O)n2C)n1CC(O)COc1ccc2ccccc2c1 (centres undefined),-2,0%,6%,-3,26%,31%
c1coc(CNc2c3c(nc4ncnn24)CCCC3)c1,10,-29%,-4%,9,-2%,36%
Cc1nc(-c2ccc(F)cc2)c(CC(=O)N2CCN(S(=O)(=O)c3cccc([N+](=O)[O-])c3)CC2)s1,nt,-8%,nt,nt,9.3µM*,12µM*
CCCCN1CC(O)C(O)C(O)C1CO (centres undefined),nt,nt,nt,nt,3%,?
O=C(Cn1cc(SCc2cccc(Cl)c2)c2ccccc21)N1CCCCCC1,nt,8%,nt,nt,nt,nt
COc1ccc(CN2C=C3C(=O)C(C)(OC(=O)C4CCCC4)C(=O)C=C3C=C2c2ccsc2)cc1 (centres undefined),-4,-6%,7%,1,?,?
COc1cc(SC#N)ccc1N=Cc1c(C)[nH]n(-c2cccc3ccccc23)c1=O,-19,-3%,-2%,5,9.3µM*,0.74µM*
SMILES,Shiga inhibitor,Sm TGR block,NS1 function inh,CHX counter,Pf growth 48h,Pf growth 96h
Cn1c[n+](C)cc1-c1ccc(/C(N)=N/O)cc1,9,-27%,1%,2,?,4.7µM*
N#C/C(=C/c1ccc(O)c([N+](=O)[O-])c1)C(=O)Nc1ccccc1,51*,6%,nt,27*,41%,-10%
COc1cc(S(=O)(=O)NCC2(N3CCCCC3)CCCCC2)ccc1NC(C)=O,nt,-1%,nt,nt,48%,66%
Cc1ccc(NC(=O)CSc2ncnc3ccccc23)cc1S(=O)(=O)N1CCOCC1,-8,13%,2%,-3,12µM*,?
Cc1cc2cc(CCNC(=O)c3ccc(S(=O)(=O)N4CCCC4)cc3)c(=O)[nH]c2cc1C,13,-1%,19%,-1,9.3µM*,?
CCCc1ccc2oc(C(=O)NCCCN3CCOCC3)c(C)c2c1,67*,-23%,10%,50*,68%,?
CN(CC1CCOCC1)C(=O)c1ccc2nc(Cc3cccc(Cl)c3)oc2c1,9,-7%,-11%,8,-15%,?
Cc1ccoc1C(=O)N1CCCC(CCC(=O)N2CCN(c3ccccn3)CC2)C1 (centres undefined),-5,0%,0%,1,?,-8%
NC(=O)COc1ccc(NC(=O)OCc2ccccc2)cc1,36*,0%,-9%,24*,85%,nt
O=C(NCCO)c1nc2ccccc2s1,37*,-2%,0%,17,58%,-28%
COc1cccc(/C=C/c2ccccn2)c1O,110*,4%,-32%,50*,247%,i
CN(Cc1ccccc1)C(=O)c1ccc(NC(=O)Cc2cccc(NC(=O)C3CCCN(C(=O)C4CCCC4)C3)c2)cc1 (centres undefined),nt,-8%,nt,nt,12µM*,-26%
Cc1ccc(-c2cc(C(F)F)n3ncc(C(=O)Nc4c(C)nn(Cc5c(Cl)cccc5Cl)c4C)c3n2)cc1,-1,-22%,?,-4,?,2.3µM*
CN(Cc1ccco1)S(=O)(=O)c1ccc2c(c1)CCN2C(=O)CCC(=O)O,-17,-7%,5%,-4,-16%,13µM*
FC(F)(F)c1ccccc1NC(=S)Nc1cccc(Cl)c1,-3,25µM*,-10%,-6,-9%[5.75 µM],?
Cc1ccc(CNC(=O)C2CCCN(S(=O)(=O)c3c(C)n[nH]c3C)C2)cc1 (centres undefined),-7,2%,-4%,-4,nt,-24%
CCCC(=O)Nc1ccc(NC(=O)C2CC2)cn1,17,-6%,11%,26*,32%,nt
CC(=O)c1cccc(NCC(=O)N2CCN(S(=O)(=O)c3ccccc3)CC2)c1,nt,-31%,nt,nt,-7%,?
Cn1c(=O)c2c(nc(CN3CCN(C(=O)c4ccco4)CC3)n2CCc2ccccc2)n(C)c1=O,-22,-14%,-6%,-3,?,6%
O=C(NC1=NCCS1)C1CC(=O)N(c2ccc(Cl)cc2)C1 (centres undefined),24,14%,2%,9,68%,0%
COc1cc2c(cc1OC)C1O[C@](c3ccsc3)(C2)OC2=C1C(=O)CC(C)(C)C2,i,?,1%,0,?,?
COc1cc(CNCCN2CCOCC2)ccc1OCc1cccc(Cl)c1,-6,-2%,-5%,6,nt,12µM*
Cc1ccc(NC(=O)CCCN2C(=O)NC(C)(C)C2=O)cc1,nt,-7%,nt,nt,-7%,35%
O=C(NC1CCS(=O)(=O)C1)/C(=C\c1ccco1)NC(=O)c1ccccc1 (centres undefined),-9,35µM*,6%,1,5%,33%
